PubChem BioAssay (NCI)
Compounds without any hit were thinned out: in the full panel of roughly 83,000, 20% have a hit.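 Growth was measured after 48 h exposure to one concentration of compound in 96-well plates. Values under 10 count as active.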 Values without a mark were called inactive. Active and inactive are the calls of the source.

System: HL-60(TB) leukemia
Assay: NCI-60 one-dose screen, 48 h (100 = growth as untreated, 0 = no growth, -100 = all killed)
Conditions: 10 µM unless noted

Structure (SMILES) | growth
CN(C)c1ccc(-c2cc(-c3c[nH]c4ccccc34)nc(N)c2C#N)cc1 | 20.6%
CCCCCc1ccc(S(=O)(=O)Nc2cccc(-c3csc(NCCN4CCN(C)CC4)n3)c2)cc1 | 0.22% (active)
Cc1c(Nc2nnc(SCC(=O)Nc3sc4c(c3C#N)CCCC4)s2)c(=O)n(-c2ccccc2)n1C | 108%
O=C(CSc1nnc(-c2ccc3nc(-c4ccccc4)[nH]c3c2)o1)Nc1ccc(C(=O)/C=C/c2ccccc2)cc1 | 109%
CN1C(=O)N(c2ccccc2)C2N=C(N/N=C/c3ccccc3)SC21 (stereo unspecified) | -6.56% (active)
COc1ccc(/C=N\NC(=O)c2cnn(CC(O)c3ccccc3)c2N)cc1OCc1ccc(Cl)cc1 (stereo unspecified) | 99.7%
N#Cc1cccc(CN2CCc3ncn(Cc4ccc(Cl)cc4)c(=O)c3C2)c1 | 13.5%
c1cc(-c2nc3ccc4[nH]ncc4c3c3c2CCCC3)[nH]n1 | 80.8%
CCOP(=O)(OCC)OC[C@]12CCC(C)(C)C=C1[C@H]1CC[C@@H]3[C@@]4(C)CC[C@H](OP(=O)(OCC)OCC)C(C)(C)[C@@H]4CC[C@@]3(C)[C@]1(C)CC2 | -22.1% (active)
Cn1cc(-c2nnc(N)nc2-c2c[nH]c3ccc(Br)cc23)c2cc(Br)ccc21 | 90.8%
COc1cc(OC)c(S(=O)(=O)NNC(=O)c2ccncc2)cc1C(=O)/C=C/c1ccc(C)cc1 | 51.2%
Nc1nc(-c2cccc([N+](=O)[O-])c2)c(N=Nc2ccccc2Cl)s1 | 93.7%
Cc1ccc(C(=O)CSc2nc3ccccc3c(=O)n2C)cc1 | 87.4%
CCN(CC)CCOc1ccc(C(=C(C)Cc2ccc(OC)cc2)c2ccc(OCCN(CC)CC)cc2)cc1 | -42.3% (active)
CCCC(=O)NC(c1ccc2c(c1)OC(F)(F)O2)c1cc(C)c2cccnc2c1O (stereo unspecified) | -4.8% (active)
COc1ccc(/C=N/NC(=O)c2cn(C3CC3)c3c(OC)c(N4CC5CCCNC5C4)c(F)cc3c2=O)cc1 (stereo unspecified) | 80.6%
COc1ccc(-c2nc3ccc(-c4nnc(SCC(=O)Nc5ccc(C(C)=O)cc5)o4)cc3[nH]2)cc1 | 83.4%
CNC(=O)c1cc(Oc2ccc3nc(NC(=O)c4cccc(OC(F)(F)F)c4)sc3c2)ccn1 | 67.5%

Structure (SMILES) | growth
O=C(O)c1ccc(-n2c(=O)n(-c3cccc(C(F)(F)F)c3)c(=O)c3cc(-c4ccc(F)cc4F)ccc32)cc1 | -41.4% (active)
C#CCOc1ccc(-c2csc(NC(=O)C=C)n2)cc1NS(=O)(=O)c1cccc2c(N(C)C)cccc12 | -4.97% (active)
CN1CCN(c2ccc(/C=N/n3cnc4oc(-c5ccccc5)cc4c3=N)cc2)CC1 | 121%
Cc1ccc(CNS(=O)(=O)/N=C2\NC(=O)NC2=C(Cl)Cl)cc1 | 28.6%
CC1CCN(CC(=O)Nn2c(COc3ccccc3)nc3ccccc3c2=O)CC1 | 80.3%
NC(N)=NS(=O)(=O)c1ccc(N=Nc2c(N)nn(-c3ccc([N+](=O)[O-])cc3[N+](=O)[O-])c2N)cc1 | 97.3%
COc1ccc(NC2=C(Cl)C(=O)C(C)=C(C)C2=O)cc1OC | 88.4%
CC1CCc2c(sc3nc(SCC(=O)N/N=C/c4ccc(Cl)cc4)n(-c4ccccc4)c(=O)c23)C1 (stereo unspecified) | 107%
C/C(=N\NC(N)=O)c1c(O)sc(=O)[nH]c1=O | 96.2%
O=c1[nH]c2ccccc2cc1CSc1ccccc1Nc1nccc(-c2ccc(C(F)(F)F)cc2)n1 | 90%
CCNC(=O)N1CCc2cc(OC)c(OCCc3ccc(OC)c(N)c3)cc2C1c1cc(C)c(C)cc1C (stereo unspecified) | 22.1%
O=S(=O)(Nc1ccc(C2CC2)cc1)c1ccc(-c2cnc(C3CC3)o2)cc1 | 38.9%
COc1ccc(N2CCN(C3=C(Cl)C(=O)c4ncccc4C3=O)CC2)cc1 | -4.99% (active)
Cc1ccc(-c2nnc3sc(C4=Cc5ccccc5OC=C4)nn23)cc1 | 85%
C#Cc1nc(C(=O)NCCCCCCC(=O)NO)cs1 | -51.7% (active)
Nc1nc(-c2cccc([N+](=O)[O-])c2)c(N=Nc2cccc(Cl)c2)s1 | 56.4%
Cc1cc(-c2ccc3nc(N)sc3c2)nc2ccc3[nH]ncc3c12 | 25.8%
COc1ccc(-c2nc3ccc(-c4nnc(SCC(=O)Nc5ccc(C(=O)/C=C/c6ccccc6)cc5)o4)cc3[nH]2)cc1OC | 100%
